Assay results as given in PubChem BioAssay.
Measured potencies and affinities stand elsewhere. Results filed as inconclusive are left out. Active and inactive are the calls of the source.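 Rule for the calls, unless noted: active = a fitted half-maximal concentration no higher than twice the top valid tested dose, with signal falling as cells die; inconclusive = flat curve between -70% and -30%, or poor fit; inactive = the rest, including signal rising instead of falling.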

Tests used:
[1] = Cryptococcus neoformans growth inhibition, dose response, Alamar Blue, cherry-picks (AID 686998;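 active = falling signal with fitted half-maximal potency no higher than twice the top valid tested dose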)
[2] = inducers of Cryptococcus neoformans cell lysis, dose response, AK release luminescence, cherry-picks (AID 687000;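 active = fitted dose curve reaches 40% lysis signal rise at or below the highest valid concentration tested for that sample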;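 note: luminescent detection of adenylate kinase leaking from lysed yeast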)
[3] = HepG2 cell cytotoxicity, dose response, cytotoxicity control, cherry-picks, set 2 (AID 687002;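 active = a dose-response fit showing signal loss, with half-maximal concentration no higher than twice the top tested dose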)
[4] = HeLa cell cytotoxicity, dose response, cytotoxicity control, ATP luminescence, cherry-pick samples (AID 687004)

Measured: outcome

O=C(NC(=S)Nc1ccc(CN2CCOCC2)cc1)c1ccc([N+](=O)[O-])cc1
inactive: all assays above

CC(=O)N1[C@@H]2c3ccc(-c4ccccc4)c(=O)n3C[C@H]1[C@H](CO)[C@H]2C(=O)Nc1ccccc1
inactive: all assays above

C[C@H](CO)N1C[C@H](C)[C@@H](CN(C)C(=O)Nc2ccc(F)cc2)Oc2c(NS(=O)(=O)c3ccccc3)cccc2C1=O
inactive: all assays above

CCCNC(=O)N(C)C[C@@H]1Oc2ncc(C#CCc3ccccc3)cc2C(=O)N([C@@H](C)CO)C[C@@H]1C
inactive: all assays above

COc1ccc(CN(C)C[C@H]2OCCCC[C@@H](C)Oc3ccc(NC(=O)c4ccccc4)cc3C(=O)N([C@H](C)CO)C[C@@H]2C)cc1
inactive: all assays above

Cc1ccc(S(=O)(=O)N(C)C[C@@H]2Oc3ncc(Br)cc3C(=O)N([C@@H](C)CO)C[C@H]2C)cc1
inactive: all assays above

CC(=O)c1cccc(NC(=S)NC2CCCCC2)c1
inactive: all assays above

CC(C)NC(=O)N(C)C[C@@H]1OCCCC[C@@H](C)Oc2ccc(NC(=O)c3ccccc3)cc2C(=O)N([C@H](C)CO)C[C@@H]1C
inactive: all assays above

Cc1noc(C)c1S(=O)(=O)Nc1ccc2c(c1)C(=O)N([C@H](C)CO)C[C@@H](C)[C@H](CN(C)Cc1ccccc1)OCCCC[C@H](C)O2
inactive: all assays above

C[C@@H]1CCCCO[C@@H](CN(C)Cc2ccc3c(c2)OCO3)[C@@H](C)CN([C@H](C)CO)C(=O)c2cc(NS(=O)(=O)c3ccc(F)cc3)ccc2O1
inactive: all assays above

CCC(=O)N1CCN(c2ccccc2NC(=S)NC(=O)c2cccc([N+](=O)[O-])c2)CC1
inactive: all assays above

CNC(=O)C[C@@H]1CC[C@@H]2[C@H](COC[C@@H](O)CN2C(=O)Nc2ccc3c(c2)OCO3)O1
inactive: all assays above

CO[C@H]1CN(C)C(=O)c2cc(NC(=O)c3ccc4c(c3)OCO4)ccc2OC[C@@H](C)N(CC2CC2)C[C@H]1C
inactive: all assays above

CO[C@H]1CN(C)C(=O)c2cc(NC(=O)c3ccccc3F)ccc2OC[C@H](C)N(CC2CCOCC2)C[C@H]1C
inactive: all assays above

C[C@@H]1CN([C@H](C)CO)C(=O)c2cccc(NC(=O)C3CC3)c2O[C@H]1CN(C)Cc1ccc(C(=O)O)cc1
inactive: all assays above

Cc1cccc(C)c1NC(=O)CNC(=O)C(C)N1CCCCC1 (stereo unspecified)
inactive: all assays above

COc1ccc(NC(=O)c2noc(C(C)C)c2[N+](=O)[O-])cc1
inactive: all assays above

O=C(O)C[C@@H]1CC[C@@H]2[C@H](COC[C@H](O)CN2S(=O)(=O)c2ccc(F)cc2)O1
inactive: all assays above

Cc1cc(C)c(NC(=O)C(C)N2CCCCCC2)c(C)c1 (stereo unspecified)
inactive: all assays above

C[C@@H]1CCCCO[C@H](CN(C)Cc2ccncc2)[C@@H](C)CN([C@H](C)CO)C(=O)c2cc(N(C)C)ccc2O1
inactive: all assays above

C[C@H](CO)N1C[C@H](C)[C@H](CN(C)Cc2cccnc2)Oc2ncc(C#CC3(O)CCCC3)cc2C1=O
inactive: all assays above

CCC(=O)N1[C@H](CO)[C@H](c2ccccc2)[C@@H]1CN(CC)C(=O)c1cccc(F)c1
inactive: all assays above

COc1ccccc1-c1ccc([C@H]2[C@@H](C#N)N(C(=O)C3CC3)[C@@H]2CO)cc1
inactive: all assays above

COc1ccccc1-c1cnc2c(c1)C(=O)N([C@@H](C)CO)C[C@@H](C)[C@H](CN(C)C(=O)c1cccnc1)O2
inactive: all assays above

COCC(=O)N(C)C[C@@H]1Oc2ncc(C#CCC3CCCC3)cc2C(=O)N([C@H](C)CO)C[C@H]1C
inactive: all assays above

O=C1CCC(C(=O)Nc2ccc(Cl)cc2)N1 (stereo unspecified)
inactive: all assays above

CO[C@@H]1CN(C)C(=O)c2cc(NS(=O)(=O)C3CCCCC3)ccc2OC[C@H](C)NC[C@@H]1C
inactive: all assays above

C[C@@H]1CN([C@@H](C)CO)C(=O)Cc2cc(NC(=O)Nc3cccc4ccccc34)ccc2O[C@@H]1CN(C)Cc1ccc(C(=O)O)cc1
inactive: all assays above

COc1ccc(NC(=O)N(C)C[C@@H]2OCCCC[C@H](C)Oc3ccc(NC(=O)Nc4ccc5c(c4)OCO5)cc3C(=O)N([C@H](C)CO)C[C@@H]2C)cc1
inactive: all assays above

O=S(=O)(NC[C@@H]1[C@@H](c2ccccc2)[C@H](CO)N1CC1CC1)c1ccccc1
inactive: all assays above

Cc1noc(C)c1S(=O)(=O)N(C)C[C@@H]1OCCCC[C@@H](C)Oc2ccc(NC(=O)CCCCCC(=O)Nc3ccccc3N)cc2C(=O)N([C@H](C)CO)C[C@@H]1C
inactive: all assays above

CCC(C)(C(=O)Nc1ccccc1C)N(C(=O)CNC(C)=O)c1ccc(C)cc1 (stereo unspecified)
inactive: all assays above

Cc1cc(C(=O)Nc2ccc3c(c2)C(=O)N(C)[C@H]2CC[C@@H](CC(=O)N[C@@H](C)c4ccccc4)O[C@H]2CO3)no1
inactive: all assays above

C[C@H](CO)N1C[C@H](C)[C@H](CN(C)C(=O)Nc2cccc(F)c2)Oc2ncc(C#CCN(C)C)cc2C1=O
inactive: all assays above

Cc1ccc(C2=NN(C(=O)c3ccc(Br)o3)C(c3ccc(C)cc3)C2)cc1 (stereo unspecified)
inactive: all assays above

COc1cc(CNC(C)(C)C)ccc1OCC(=O)NC(C)(C)C
inactive: all assays above

O=C(C[C@H]1C=C[C@H](NC(=O)C2CCC2)[C@@H](CO)O1)NC1CCC1
inactive: all assays above

CCCNC(=O)N1[C@@H](CO)[C@@H](c2ccc(-c3ccccc3)cc2)[C@@H]1CNC(C)=O
inactive: all assays above

COc1ccc(S(=O)(=O)Nc2ccc3c(c2)C(=O)N([C@H](C)CO)C[C@H](C)[C@H](CN(C)C(=O)Nc2ccccc2)O3)cc1
inactive: all assays above

C[C@@H](O)C#Cc1ccc([C@@H]2[C@H]3CN(CC4CC4)CCCCN3[C@H]2CO)cc1
inactive: all assays above

C[C@@H]1CN([C@@H](C)CO)C(=O)CCCn2cc(nn2)CO[C@@H]1CN(C)Cc1ccc2c(c1)OCO2
inactive: all assays above

C/C=C/c1ccc([C@@H]2[C@@H](CNC(=O)C3CC3)N(C(=O)CC)[C@H]2CO)cc1
inactive: all assays above

C[C@@H]1CN([C@@H](C)CO)C(=O)c2cc(C3=CCCCC3)cnc2O[C@H]1CN(C)C(=O)Cc1cccnc1
inactive: all assays above

CCS(=O)(=O)N1CCCCN2[C@H](C1)[C@@H](c1ccc(-c3ccc(C#N)cc3)cc1)[C@@H]2CO
inactive: all assays above

CCCNC(=O)[C@@H]1[C@@H](CO)[C@@H]2Cn3c(cccc3=O)[C@H]1N2C(=O)Nc1cc(F)ccc1F
inactive: all assays above

COc1cccc(C2CC(c3cccs3)=NN2C(=O)c2ccco2)c1O (stereo unspecified)
inactive: all assays above

COc1ccc(S(=O)(=O)N[C@@H]2C=C[C@@H](CC(=O)N3CCC(Cc4ccccc4)CC3)O[C@H]2CO)cc1
inactive: all assays above

CC(C)NC(=O)Nc1ccc2c(c1)C(=O)N([C@H](C)CO)C[C@@H](C)[C@H](CN(C)C(=O)Nc1ccccc1)OCCCC[C@@H](C)O2
inactive: all assays above

Cc1noc(C)c1NC(=O)N(C)C[C@H]1Oc2ccc(NS(=O)(=O)c3cn(C)cn3)cc2CC(=O)N([C@H](C)CO)C[C@H]1C
inactive: all assays above

C[C@@H]1CN([C@H](C)CO)C(=O)c2c(c3ccccc3n2C)-c2ccccc2CO[C@H]1CN(C)S(=O)(=O)c1cccs1
inactive: all assays above

CCS(=O)(=O)NCC[C@@H]1CC[C@@H](NS(=O)(=O)c2cccc(F)c2)[C@@H](CO)O1
inactive: all assays above

CC(C)NC(=O)Nc1ccc2c(c1)C(=O)N([C@@H](C)CO)C[C@@H](C)[C@H](CN(C)Cc1ccncc1)OCCCC[C@@H](C)O2
inactive: all assays above

O=C(CSc1ncnc2c1cnn2-c1ccccc1Cl)N1CCN(C(=O)c2ccco2)CC1
inactive: all assays above

O=C(NC[C@H]1[C@@H](c2ccccc2)[C@@H](CO)N1C(=O)C1CCC1)NC1CCCC1
inactive: all assays above
